Experimental findings from PubChem BioAssay (NCI) are described below.

A short description of assay [1]: NCI Yeast Anticancer Drug Screen. Data for the rad50 strain (AID 155).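 Note: 0% = growth of vehicle-only cultures of the same strain.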 Particulars: S. cerevisiae rad50 strain growth inhibition, active compounds read high. In a few lines:
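Readout: growth inhibition relative to vehicle-treated cultures. Compound exposure was carried out in a genetically defined yeast strain deficient in DNA damage repair.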

Assay [2] is described as follows: NCI Yeast Anticancer Drug Screen. Data for the mec2-1 strain (AID 157). The following applies: S. cerevisiae mec2-1 strain, active compounds read high. The method in brief: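 Cells of the genetically defined mec2-1 yeast strain are incubated with test compound. Inhibition of growth is calculated against vehicle-treated controls.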
Assay [3] is described as follows: NCI Yeast Anticancer Drug Screen. Data for the sgs1 mgt1 strain (AID 161).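 Note: 0% = growth of cultures given vehicle only.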 The following applies: S. cerevisiae sgs1 mgt1 strain, active compounds read high. The method in brief:
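Mutant yeast exposed to compound; growth scored against vehicle-only wells.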

Assay [4] is described as follows: NCI Yeast Anticancer Drug Screen. Data for the cln2 rad14 strain (AID 165).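 Note: 0% = growth equal to vehicle treated cultures.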 Particulars: S. cerevisiae cln2 rad14 strain, active compounds read high. The method in brief: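 The screen exposed genetically defined yeast (cln2 rad14) to test compounds and scored growth inhibition relative to vehicle-treated controls.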
Assay [5] in a line: NCI Yeast Anticancer Drug Screen. Data for the bub3 strain (AID 167). Particulars: S. cerevisiae bub3 mutant strain, active compounds read high. The method in brief:
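Readout: yeast growth inhibition, expressed relative to vehicle-only wells. The test organism is a mutant strain from a panel with lesions in DNA repair or checkpoint genes.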

Assay [6] can be described thus: NCI Yeast Anticancer Drug Screen. Data for the mlh1 rad18 strain (AID 175). Particulars: S. cerevisiae mlh1 rad18 strain growth inhibition, active compounds read high. In a few lines: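 Compound-treated yeast growth, normalised to vehicle controls. Strain bears defined DNA repair mutations.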
Setting [7] is: at 5.0 µM (retest, dose inferred, filed as 0.5).
Where [8] appears, read: at 50.0 µM (retest, dose inferred, filed as 5.0).

Molecules are shown by their SMILES. This is part of a sample that, as a whole, favours compounds with a hit. Of some 79,000 tested, about 15% had one in any assay. A number with no mark means an inactive call. Calls of active or inactive are those of the source. Cut-off read from the data, not from the text of the source: active = growth inhibition above about 70%; inactive = the rest.

`C=CCOc1cc2c(ccc1=O)-c1c(cc(OC)c(OC)c1OC)CCC2NC(C)=O` (configuration not stated): the growth inhibition in assay [1] (setting [7]) was -3%; in assay [1] (setting [8]), 3%; in assay [1] (at 50.0 µM) it was 96.1% (active); in assay [2] (setting [7]), 3%; in assay [2] (setting [8]), 80% (active); in assay [2] (at 50.0 µM), 87.6% (active). In addition, the growth inhibition in assay [3] (setting [7]) was -18%; in assay [3] (setting [8]), 45%; in assay [3] (at 50.0 µM) it was 93.9% (active); in assay [4] (setting [7]) it was -5%; in assay [4] (setting [8]), -11%; in assay [4] (at 50.0 µM), 96.3% (active). Further, the growth inhibition in assay [5] (setting [7]) is -5%; in assay [5] (setting [8]), 66%; in assay [5] (at 50.0 µM), 96.8% (active); in assay [6] (setting [7]), -5%; in assay [6] (setting [8]) it was 78% (active); in assay [6] (at 50.0 µM), 95.5% (active).

On to `CC1=C(CO)C(=O)OC(C(C)C2CCC3C4CC5OC56C(O)C(N5CC5)=CC(=O)C6(C)C4CCC23C)C1` (configuration not stated), for which the growth inhibition in assay [1] (setting [7]) is -7%; in assay [1] (setting [8]) it was 43%; in assay [1] (at 50.0 µM), 76.8% (active); in assay [2] (setting [7]), 3%; in assay [2] (setting [8]), 49%; in assay [2] (at 50.0 µM), 75.5% (active). Besides, the growth inhibition in assay [3] (setting [7]) is -2%; in assay [3] (setting [8]) it was 42%; in assay [3] (at 50.0 µM), 70.2% (active); in assay [4] (setting [7]), 23%; in assay [4] (setting [8]), 57%; in assay [4] (at 50.0 µM) it was 28.9%. The growth inhibition in assay [5] (setting [7]) is 13%; in assay [5] (setting [8]), 77% (active); in assay [5] (at 50.0 µM), 75.2% (active); in assay [6] (setting [7]) it was -1%; in assay [6] (setting [8]), 78% (active); in assay [6] (at 50.0 µM), 69.8%.

Consider `CC1(C)C(=O)C=CC2(C)C1CC(O)C1(C)C2CCC2(C)C(c3ccoc3)OC(=O)C3OC321` (configuration not stated), for which the growth inhibition in assay [1] (setting [7]) was 15%; in assay [1] (setting [8]), 16%; in assay [1] (at 50.0 µM), 86.8% (active); in assay [2] (setting [7]), 4%; in assay [2] (setting [8]), 12%; in assay [2] (at 50.0 µM) it was 86.5% (active). For the same molecule, the growth inhibition in assay [3] (setting [7]) was 11%; in assay [3] (setting [8]) it was 52%; in assay [3] (at 50.0 µM), 82.7% (active); in assay [4] (setting [7]) it was 4%; in assay [4] (setting [8]) it was 8%; in assay [4] (at 50.0 µM), 76.5% (active). Also, the growth inhibition was 3% in assay [5] (setting [7]); 12% in assay [5] (setting [8]); 82.2% (active) in assay [5] (at 50.0 µM); 16% in assay [6] (setting [7]); 18% in assay [6] (setting [8]); 44.5% in assay [6] (at 50.0 µM).

Consider `CC(=O)O[C@H]1CC[C@H]2[C@@H]3CCC4=CC(=O)CC[C@@H]4[C@H]3CC[C@]12C`, for which the growth inhibition in assay [1] (setting [7]) is 2%; in assay [1] (setting [8]), 93% (active); in assay [1] (at 50.0 µM), 96.8% (active); in assay [2] (setting [7]) it was -1%; in assay [2] (setting [8]) it was 92% (active); in assay [2] (at 50.0 µM) it was 93.5% (active). The growth inhibition in assay [3] (setting [7]) is -4%; in assay [3] (setting [8]), 91% (active); in assay [3] (at 50.0 µM), 97.8% (active); in assay [4] (setting [7]) it was -3%; in assay [4] (setting [8]), 39%; in assay [4] (at 50.0 µM), 14.8%. In addition, the growth inhibition in assay [5] (setting [7]) was 1%; in assay [5] (setting [8]), 84% (active); in assay [5] (at 50.0 µM) it was 76.2% (active); in assay [6] (setting [7]), 0%; in assay [6] (setting [8]) it was 89% (active); in assay [6] (at 50.0 µM), 97.3% (active).

Turning to `O=[N+]([O-])c1cc2c([N+](=O)[O-])cccc2o1`, the growth inhibition was 15% in assay [1] (setting [7]); 98% (active) in assay [1] (setting [8]); 95.9% (active) in assay [1] (at 50.0 µM); 8% in assay [2] (setting [7]); 99% (active) in assay [2] (setting [8]); 99.7% (active) in assay [2] (at 50.0 µM). The growth inhibition in assay [3] (setting [7]) is 19%; in assay [3] (setting [8]), 99% (active); in assay [3] (at 50.0 µM), 99.2% (active); in assay [4] (setting [7]), 0%; in assay [4] (setting [8]), 99% (active); in assay [4] (at 50.0 µM), 97.3% (active). For the same molecule, the growth inhibition in assay [5] (setting [7]) was 7%; in assay [5] (setting [8]) it was 98% (active); in assay [5] (at 50.0 µM), 99.5% (active); in assay [6] (setting [7]), 74% (active); in assay [6] (setting [8]), 99% (active); in assay [6] (at 50.0 µM), 99.5% (active).

As for `CCCCCCCCCCCCCCCCCC[N+](C)(C)C`, the growth inhibition was 98% (active) in assay [1] (setting [7]); 96% (active) in assay [1] (setting [8]); 88.5% (active) in assay [1] (at 50.0 µM); 99% (active) in assay [2] (setting [7]); 97% (active) in assay [2] (setting [8]); 91.4% (active) in assay [2] (at 50.0 µM). Further, the growth inhibition in assay [3] (setting [7]) was 99% (active); in assay [3] (setting [8]), 95% (active); in assay [3] (at 50.0 µM), 89.8% (active); in assay [4] (setting [7]) it was 99% (active); in assay [4] (setting [8]) it was 95% (active); in assay [4] (at 50.0 µM), 89.9% (active). Moreover, the growth inhibition in assay [5] (setting [7]) is 99% (active); in assay [5] (setting [8]) it was 96% (active); in assay [5] (at 50.0 µM), 87% (active); in assay [6] (setting [7]) it was 97% (active); in assay [6] (setting [8]), 96% (active); in assay [6] (at 50.0 µM) it was 89.8% (active).

With `O=P(c1ccccc1)(c1ccccc1)c1ccccc1.O=P(c1ccccc1)(c1ccccc1)c1ccccc1.S=C=[N][Sn]([N]=C=S)([N]=C=S)[c]1ccccc1`, the growth inhibition in assay [1] (setting [7]) was 58%; in assay [1] (setting [8]), 98% (active); in assay [1] (at 50.0 µM), 99.5% (active); in assay [2] (setting [7]) it was 21%; in assay [2] (setting [8]) it was 99% (active); in assay [2] (at 50.0 µM), 99.5% (active). Further, the growth inhibition is 62% in assay [3] (setting [7]); 99% (active) in assay [3] (setting [8]); 99% (active) in assay [3] (at 50.0 µM); -2% in assay [4] (setting [7]); 98% (active) in assay [4] (setting [8]); 97.8% (active) in assay [4] (at 50.0 µM). The growth inhibition is -2% in assay [5] (setting [7]); 99% (active) in assay [5] (setting [8]); 99.2% (active) in assay [5] (at 50.0 µM); 72% (active) in assay [6] (setting [7]); 99% (active) in assay [6] (setting [8]); 97.7% (active) in assay [6] (at 50.0 µM).

As for `CCCCCCCCCCCCN=C(N)N`, the growth inhibition in assay [1] (setting [7]) is 80% (active); in assay [1] (setting [8]), 98% (active); in assay [1] (at 50.0 µM) it was 99.1% (active); in assay [2] (setting [7]) it was 72% (active); in assay [2] (setting [8]), 99% (active); in assay [2] (at 50.0 µM), 99.3% (active). Besides, the growth inhibition in assay [3] (setting [7]) is 87% (active); in assay [3] (setting [8]), 99% (active); in assay [3] (at 50.0 µM), 99% (active); in assay [4] (setting [7]), 59%; in assay [4] (setting [8]), 98% (active); in assay [4] (at 50.0 µM), 98.5% (active). In addition, the growth inhibition in assay [5] (setting [7]) was 96% (active); in assay [5] (setting [8]), 99% (active); in assay [5] (at 50.0 µM), 99.4% (active); in assay [6] (setting [7]), 71% (active); in assay [6] (setting [8]), 98% (active); in assay [6] (at 50.0 µM), 98.4% (active).

Regarding `CCc1ccc2c(c1)N(CCCN(CCCl)CCCl)c1ccccc1S2`, the growth inhibition is -4% in assay [1] (setting [7]); 85% (active) in assay [1] (setting [8]); 98.5% (active) in assay [1] (at 50.0 µM); 44% in assay [2] (setting [7]); 59% in assay [2] (setting [8]); 99.2% (active) in assay [2] (at 50.0 µM). Besides, the growth inhibition in assay [3] (setting [7]) was -4%; in assay [3] (setting [8]), 89% (active); in assay [3] (at 50.0 µM), 98.6% (active); in assay [4] (setting [7]), -1%; in assay [4] (setting [8]), 53%; in assay [4] (at 50.0 µM), 96.8% (active). Further, the growth inhibition in assay [5] (setting [7]) is -1%; in assay [5] (setting [8]) it was 94% (active); in assay [5] (at 50.0 µM) it was 98.5% (active); in assay [6] (setting [7]), -2%; in assay [6] (setting [8]) it was 94% (active); in assay [6] (at 50.0 µM), 98.6% (active).
